Compound activity from PubChem.
In the library only some 8.9% were active in any assay of this set; here they are far more common.
IMPase cell inh: cell-permeable inhibitors of inositol monophosphatase (IMPase). inhibition (IP1 accumulation), % at 46.1 µM. 120,000 tested, under 10 active. P97697. CHO-M1 cells, IP1 accumulation, HTRF TR-FRET ratio; active = well fitted curve in the direction sought with a large enough effect in the signal ratio, not every such curve was filed as active; inconclusive = small, poorly fitted or top-dose-only effect, or a change in a side signal; inactive = no such curve, though single readings can be large or run the other way; the % refers to the signal ratio;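 note: cells stimulated with carbachol in lithium chloride buffer; plate controls were DMSO basal wells for no effect and reference inhibitor wells for full effect; higher means more IMPase inhibition seen as more IP1 and lower FRET ratio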
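Carbachol-driven Gq signalling in CHO-M1 cells (2000/well) generates IP1. Compounds that block IMPase raise IP1 and so reduce the FRET signal from Eu-anti-IP1 and d2-IP1 after a 10 min room-temperature lysis.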
ALOX12 inhib: blocks human 12-lipoxygenase activity; P18054; purified 12-hLO, xylenol orange hydroperoxide absorbance; Potency, µM (titrated, usually from 57.1 µM), without a hit: at the top dose activity change, negative = inhibition, actives largely listed as inhibitors; 0.12% of 150,000 active; AID 1452; note: potency is the fitted concentration of half-maximal effect; nearly all actives have a fitted effect of over 55% in size
Target sequence (P18054 whole entry, looked up): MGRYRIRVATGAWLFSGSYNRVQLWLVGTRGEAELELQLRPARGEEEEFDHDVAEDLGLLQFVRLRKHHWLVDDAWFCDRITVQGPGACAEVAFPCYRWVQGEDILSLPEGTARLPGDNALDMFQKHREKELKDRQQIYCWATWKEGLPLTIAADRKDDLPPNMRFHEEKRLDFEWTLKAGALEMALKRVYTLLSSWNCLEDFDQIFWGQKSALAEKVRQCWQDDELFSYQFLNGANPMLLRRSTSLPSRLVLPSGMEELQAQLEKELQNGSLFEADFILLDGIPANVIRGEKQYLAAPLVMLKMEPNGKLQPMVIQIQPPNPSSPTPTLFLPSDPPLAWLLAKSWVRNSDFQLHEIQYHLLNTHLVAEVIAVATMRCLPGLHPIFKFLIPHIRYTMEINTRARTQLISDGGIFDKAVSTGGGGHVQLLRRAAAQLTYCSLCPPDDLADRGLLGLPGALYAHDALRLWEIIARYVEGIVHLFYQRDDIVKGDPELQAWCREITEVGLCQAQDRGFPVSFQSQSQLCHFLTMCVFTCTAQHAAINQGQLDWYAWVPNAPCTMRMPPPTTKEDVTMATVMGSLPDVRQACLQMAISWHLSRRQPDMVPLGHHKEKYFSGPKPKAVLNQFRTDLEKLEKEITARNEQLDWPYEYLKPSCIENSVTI
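Hydroperoxide output read as Fe(III)-xylenol orange absorbance, 573-to-405 nm ratio, after 30 min reaction with 40 uM arachidonic acid. Enzyme: 150 nM purified human 12hLO, 15 min compound preincubation; 25 mM Hepes pH 7.0, room temperature.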
IMPase Li cell: IMPase inhibition in cells with lithium potentiation. AID 1457. Potency, µM (series often up to 59.4 µM), without a hit: top-dose activity, negative = IMPase inhibition, hits mostly inhibitors. CHO-M1 cells, IP1 TR-FRET (IP-One), carbachol + lithium. 0.35% of 210,000 active;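 note: IP1 builds up when IMPase is blocked and the TR-FRET signal falls; potency is the fitted concentration of half-maximal effect; plate controls were basal vehicle for no effect and high inhibitor control for full effect; nearly all actives have a fitted effect of over 50% in size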
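Concentration–response in CHO-M1 cells, lithium-potentiated; 30 min at 37C. IP1 detected by competitive TR-FRET after 10 min lysis at RT. Hill-fitted AC50.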
HPGD block: blocks human HPGD enzyme activity; P15428; purified HPGD, NADH fluorescence kinetic, PGE2 substrate; Potency, µM, for the others: at the highest dose activity change, negative = inhibition, actives largely listed as inhibitors; 4.3% of 150,000 active; AID 894; active = well fitted inhibition curve with a large enough effect, not every such curve was filed as active; inconclusive = small, poorly fitted or top-dose-only effect, or another doubt; inactive = no such curve, though single readings can be large or run the other way; note: potency is the fitted concentration of half-maximal effect
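NADH formation kinetics: reaction with 30 uM PGE2 and 1 mM NAD+ (final), 20 nM enzyme, Tris-HCl pH 8 with Tween 20, after 15 min compound preincubation at room temperature. Fluorescence change, last versus first of five reads.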
ALDH1A1 inh: inhibitors of human aldehyde dehydrogenase 1A1; Purified ALDH1A1, NADH fluorescence, propionaldehyde substrate; P00352; Potency, µM (highest dose often 75.3 µM), for the others: at the highest dose activity, negative = inhibition, actives largely listed as inhibitors; 7.3% of 220,000 active; AID 1030; active = well fitted inhibition curve with a large enough effect, not every such curve was filed as active; inconclusive = small, poorly fitted or top-dose-only effect, or another doubt; inactive = no such curve, though single readings can be large or run the other way;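 note: potency is the fitted concentration of half-maximal effect; plate controls were no enzyme wells and a reference inhibitor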
NPSR antagonist: neuropeptide S receptor (human) antagonism, cAMP; CHO-NPSR cells, cAMP TR-FRET, antagonist mode; Potency, µM (series often up to 38.3 µM), without a hit: at the highest dose activity change, negative = inhibition, hits mostly inhibitors; Q6W5P4; 1% of 220,000 active; note: potency is the fitted concentration of half-maximal effect; nearly all actives have a fitted effect of over 50% in size
An asterisk follows results filed as active; ? = inconclusive; · = not tested or not shown; [ ] = dose if it differs, or a comment. Unless noted, calls come from the whole dose curve; as a rule, active = well fitted curve in the direction sought with a large enough effect; inconclusive = small, poorly fitted or top-dose-only effect, or another doubt; inactive = no such curve, though single readings can be large; an effect the other way counts as inactive or inconclusive. Unless noted, % is set by controls: 0 for no effect and ±100 for the full control effect.

SMILES	IMPase cell inh	ALOX12 inhib	IMPase Li cell	HPGD block	ALDH1A1 inh	NPSR antagonist
CCOC(=O)/C=C1\NC(C)(C)Cc2cc(OC)c(O)cc21	4	-2%	6%[38.3 µM]	35µM*	11µM*	-13%[46.1 µM]
Cc1ccc(SCC(=O)NCC(C)C)cc1	-2	-1%	-2%[38.3 µM]	16µM*	-1%	-13%[46.1 µM]
CC(C)CC(OC(=O)c1cccs1)C(=O)NCc1ccco1 (stereo not drawn)	3	-10%	16%[38.3 µM]	-11%	?	-24%[46.1 µM]
CCn1c(CSc2nc3ccccc3s2)n[nH]c1=S	2	-2%	-1%[38.3 µM]	?	?	-8%[46.1 µM]
CCCC(=O)NCCc1ccc(S(N)(=O)=O)cc1	-4	4%	27%[38.3 µM]	-12%	4.5µM*	-3%[46.1 µM]
O=C(O)CNC(=O)C(Cc1ccccc1)NC(=O)OCc1ccccc1 (stereo not drawn)	·	·	-7%	·	0%	12%
O=C(c1cccc(F)c1)N1CCc2ccccc2C1	-7	4%	26%[38.3 µM]	5µM*	14µM*	7%[46.1 µM]
CCOC(=O)c1c(NC(=O)CCN2CCOCC2)sc2c1CC(C)(C)OC2	-3	-3%	-13%[38.3 µM]	-4%	22µM*	-27%[7.67 µM]
CN(C)c1ccc(-c2nc3cnccn3c2Nc2ccc3c(c2)OCCO3)cc1	·	·	·	·	·	-15%
Cc1ccc(S(=O)(=O)NCCCCCC(=O)NC(C)(C)CO)cc1	-11	0%	-7%[38.3 µM]	-9%	7.9µM*	3%[46.1 µM]
CCOC(=O)C(=O)/C(=C\N(C)C)c1onc(-c2ccccc2)c1C(=O)OC	-10[1.84 µM]	1%	5%[38.3 µM]	-12%	?	11%[46.1 µM]
Cc1cc2n(n1)SC(Nc1ccccc1)N2 (stereo not drawn)	-18	-9%	-14%[38.3 µM]	-15%	25µM*	-6%[46.1 µM]
COc1ccc(NC(=O)c2c(NC(=O)CCC(=O)O)sc(-c3ccccc3)c2C)cc1	·	·	-5%	·	8.9µM*	-19%
CCc1ccc(NC(=O)N2c3ccccc3Sc3ccccc32)cc1	-1	·	·	·	·	·
O=C(NCc1ccc2c(c1)OCO2)c1nn(-c2ccccc2)c(=O)c2ccccc12	0	-10%	41%[38.3 µM]	-16%	5.6µM*	-29%[46.1 µM]
Cc1cc(C)n2nc(SCC(=O)N(C)c3ccccc3)nc2n1	-8	4%	11%[38.3 µM]	?	-5%	-7%[46.1 µM]
CCn1c(SCc2ccc(C)cc2)nnc1C1CCN(S(=O)(=O)c2ccc(OC)cc2)CC1	9	-2%	15%[38.3 µM]	-8%	-19%	?
NNC(=O)c1ccc(CSc2nc3ccccc3[nH]2)cc1	·	·	-1%	·	10µM*	-15%
CCN(CC)c1ccc(/C=N/NC(=O)c2ccco2)c(O)c1	·	·	·	·	·	22%
C=CCSc1nnc(NC(=O)CSc2nc3ccccc3[nH]2)s1	0	-3%	15%[38.3 µM]	?	-6%	-1%[46.1 µM]
O=C(/C=C/c1c(Cl)nc2ccccn12)N1CCCCC1	·	·	-4%	·	11µM*	-7%
N#CC1=C2SCCN2C(=O)C(C#N)C12CCCCC2 (stereo not drawn)	0	-1%	·	·	0.56µM*	-10%[46.1 µM]
COc1cc(CNc2ccc3[nH]c(=O)[nH]c3c2)cc(Br)c1OCC(=O)NC(C)(C)C	10	-7%	63%[38.3 µM]	?	0.32µM*	-28%[46.1 µM]
Oc1c(Cl)cc(Cl)cc1/C=N/c1nccs1	-8	-23%	11%[38.3 µM]	-23%	14µM*	7%[46.1 µM]
CCN(NC(=O)C(O)(c1ccccc1)c1ccccc1)C(=O)c1ccccc1	7	3%	-3%	-6%	?	17%
SMILES	IMPase cell inh	ALOX12 inhib	IMPase Li cell	HPGD block	ALDH1A1 inh	NPSR antagonist
O=C(NCCCn1ccnc1)c1cc2nc(-c3ccc(Br)cc3)cc(C(F)(F)F)n2n1	24	2%	20%	-15%	-16%	-17%
COc1cc(/C=C2/NC(=O)N(Cc3ccccc3F)C2=O)ccc1O	·	·	-5%	·	6.3µM*	-23%
Cc1ccc(S(=O)(=O)N2CCN(C(=O)c3c(C)nn(-c4ccccc4)c3Cl)CC2)cc1	-1	?	13%[38.3 µM]	-11%	-4%	-17%[46.1 µM]
O=C1C(NS(=O)(=O)c2cccs2)=C(N2CCN(c3ccccc3)CC2)C(=O)c2ccccc21	18	-10%	49%[38.3 µM]	-25%	3.5µM*	-24%[46.1 µM]
COc1ccc(C(=O)N2CCCC(c3ccccc3)C2)cc1 (stereo not drawn)	15	4%	2%[38.3 µM]	16µM*	?	7%[46.1 µM]
Nc1ccc(S(=O)(=O)Nc2ccccn2)cc1	0[20.6 µM]	3%	-7%	-12%	1%	3%
Cc1cc(CNC(=O)[C@H](C)[C@H]2C[C@]2(C)[C@H](NC(=O)OCc2ccccc2)c2ccccc2)nn1C	·	-1%	-23%	-9%	4µM*	·
CCOc1cccc(N2C(=O)CC(n3cnc4ccccc43)C2=O)c1 (stereo not drawn)	0	-2%	11%[38.3 µM]	-9%	-11%	-3%[46.1 µM]
CCC(C)(C(=O)NC1CCCC1)N(C(=O)CNC(C)=O)c1ccccc1 (stereo not drawn)	-1	-7%	9%[38.3 µM]	-5%	-8%	0%[46.1 µM]
CN(Cc1ccc(-n2cccn2)cc1)C(=O)c1cnn2c1NC(c1ccco1)CC2C(F)(F)F (stereo not drawn)	8[1.84 µM]	-8%	67%[38.3 µM]	-26%	7.9µM*	?
COc1cccc(C2CC(C(F)(F)F)n3ncc(C(=O)NCC4CCCO4)c3N2)c1 (stereo not drawn)	0	-2%	0%[38.3 µM]	14µM*	3%	-6%[46.1 µM]
CCOC(=O)C1(C)/C(=N/Nc2ccccc2Cl)C(=O)C(=O)N1c1ccccc1 (stereo not drawn)	7	?	48%[38.3 µM]	40µM*	0.22µM*	-7%[46.1 µM]
O=C(NCc1ccco1)C(=O)NCC1OCCN1S(=O)(=O)c1ccc(Br)cc1 (stereo not drawn)	·	·	-3%	·	?	11%
Cc1ccccc1-n1c(=O)cc(N2CCCCCC2)[nH]c1=O	-6	6%	-1%	-8%	-3%	-16%[46.1 µM]
O=C(COc1ccccc1)Nc1ccc2[nH]c(=O)[nH]c2c1	·	·	-5%	·	-3%	3%
Cc1ccnc(NC(=O)C2CCC(CNc3c(N4CCCC4)c(=O)c3=O)CC2)c1 (stereo not drawn)	-4	-5%	41%[38.3 µM]	-10%	0%	-17%[46.1 µM]
CCC1CCCCN1C(=O)c1cc(-c2ccc(Cl)c(Cl)c2)on1 (stereo not drawn)	-12	-3%	-11%	4.5µM*	-1%	?
CSc1nsc(N/N=C/c2ccc3c(c2)OCO3)c1C#N	·	·	-2%	·	-1%	-7%
O=C(CCN1CCC(c2ccc(Cl)s2)=N1)c1ccc(Cl)s1	·	·	·	·	3.2µM*	-6%
